Compounds without any hit were thinned out: in the full panel of roughly 83,000, 20% have a hit.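 Each cell line was grown in a 96-well plate and treated with one concentration of compound for 48 hours. Values below 10 were considered active.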 A number with no mark means an inactive call. Activity calls are given as the source filed them.
system: MDA-MB-435 melanoma; experiment: NCI-60 one-dose screen, 48 h (100 = growth as untreated, 0 = no growth, -100 = all killed); details: 10 µM unless noted
Method: Growth inhibition of the MDA-MB-435 human Melanoma tumor cell line is measured as a screen for anti-cancer activity. Cells are grown in 96 well plates and exposed to the test compound for 48 hours. Compounds are tested at a single concentration, which is 10^-5 M for most compounds. The reported endpoint is percent growth (GI% or GIPRCNT), where numbers from 0 - 100% represent growth inhibition, and numbers from -100% - 0 represent cell death. For example, a value of 40 represents 60% growth inhibition. A value of 0 means no net growth occurred over the course of the experiment. A value of -40 indicates 40% of cells at the beginning of the experiment died by the end of the experiment. A value of -100 means all cells are dead at the end of the experiment.
NCI-60 Human Tumor Cell Lines Screen was performed using the standard one-dose NCI protocol, which is described in more detail at https://dtp.cancer.gov/discovery_development/nci-60/default.htm.
Compounds with GIPRCNT values below 10 were considered active. Activity score was based on GIPRCNT using the following formula: […]
Score is 0 for GIPRCNT values of 100 or above, 50 for GIPRCNT values of 0, and 100 for GIPRCNT values of -100.

| Compound | growth |
| --- | --- |
| CCCN1CCN(c2ccc3nc(-c4ccc5nc(-c6ccc(OCC)cc6)[nH]c5c4)[nH]c3c2)CC1 | 27.6% |
| CN1C(=O)C2(SCC(C(=O)NCc3ccccc3)N2C(=O)C2CCCCC2)c2ccccc21 (stereo not given) | 81.2% |
| O=C1/C(=C(/c2ccccc2)N2CCOCC2)Cc2ccccc21 | 12.6% |
| Nc1ccc(-c2cc3c(Nc4ccc(Oc5cccc(C(F)(F)F)c5)c(Cl)c4)ncnc3s2)cc1 | 70.3% |
| COc1ccc(S(=O)(=O)N2CCCCC2)cc1NC(=O)c1[nH]c(C)c2c1CCCCC2=O | 21.7% |
| O=C(Nc1ccc(Cl)cc1)c1cc2cc(F)ccc2cc1O | 10.5% |
| Cc1ccc(OC(=O)c2ccc(Cl)cc2)cc1 | 99.1% |
| O=C1CC[C@H](c2ccc(O)c3c2C(=O)[C@@H]2O[C@@H]2C3=O)c2cccc(O)c21 | 47.3% |
| COc1ccc(-n2nc(C)c3c(Nc4ccc(NC(=O)Nc5c(Cl)cccc5Cl)cc4)ncnc32)cc1 | 49.1% |
| Oc1cccc(-c2nc(N3CCOCC3)c3c4c(sc3n2)CCCC4)c1 | 59.7% |
| C=CCSSC1N=CNc2nc[nH]c21 (stereo not given) | 25.5% |
| CSc1ccc(SC2c3ccc(C)cc3Oc3nc(N)c(C#N)c(N)c32)cc1 (stereo not given) | -86.7% (active) |
| CCN(CC)S(=O)(=O)c1ccc(OC)c(NC(=O)c2[nH]c(C)c3c2CCCCC3=O)c1 | 31.3% |
| COc1ccc(C(=O)COc2ccc(/C=C3\Oc4ccc(OC)cc4C3=O)cc2)cc1 | 115% |
| Cc1[nH]c(-c2ccc3cc[nH]c3c2)c2c1C(=O)CCCC2 | 25.2% |
| Cc1cc(C)nc(SC2=C(Nc3cccc(Cl)c3)C(=O)N(Cc3ccccc3)C2=O)n1 | 61.4% [30 µM] |
| COc1cc2c(cc1-c1c(C)noc1C)ncc1nc(C3CCOCC3)n([C@@H](C)COC(F)F)c12 | 39.7% |
| Nc1nc2ccc3[nH]ncc3c2c2c1CCCC2 | 6.3% (active) |
| Cc1cc2nc(NC(=O)CN3CCN(CCN4C(=O)c5cccc6cccc(c56)C4=O)CC3)sc2cc1C | 91.4% |
| CC(=O)c1cc(C(=O)c2ccc3c(c2)Sc2ccccc2N3)n2ccccc12 | -9.84% (active) |

| Compound | growth |
| --- | --- |
| Cc1cc(C)c2nc3nc(C)cc(C)c3c(N)c2c1 | 29.5% |
| C=C1C(=O)O[C@H]2[C@H]1CC/C(C=Nc1ccc(C(F)(F)F)cc1N)=C\CC[C@@]1(C)O[C@@H]21 | 0.426% (active) |
| COCCNc1ccc2c3c(cccc13)C(=O)N(CCN(C)C)C2=O | 25.9% |
| CC(=O)O[C@H]1CC[C@]2(C)[C@H]3CC=C4[C@@H]5CC(C)(C)CC[C@]5(C(=O)NCCNCCNCCN)CC[C@@]4(C)[C@]3(C)CC[C@H]2C1(C)C | 9.05% (active) |
| CC(=O)c1cc2c(N)c(C(=O)Nc3cccc(F)c3C)sc2nc1C | 4.9% (active) |
| CCCOc1cc2ccccc2cc1C(=O)Nc1nc(NC)c2c(ccc3nccc32)[nH]1 | -89.2% (active) |
| Cc1ccc2c(C(C[N+](=O)[O-])c3ccccc3F)c(-c3ccccc3)[nH]c2c1 (stereo not given) | -30.3% (active) |
| CN1CCN=C1c1ccc(NC(=O)c2ccc(C(=O)Nc3ccc(C4=NCCN4C)cc3)cc2)cc1 | 108% |
| N#CN1CC[C@H](C(=O)Nc2cc3cc(C(N)=O)ccc3cn2)C1 | 3.57% (active) |
| CC(=O)NCC1c2c(n(C)c3c(Cl)c(Cl)ccc23)C(=O)NC1(C)C (stereo not given) | 96.4% |
| CCN(CC)c1ccc(-c2cc(-c3cc(OC)c(OC)c(OC)c3)nc(N3CCOCC3)c2C#N)cc1 | -27.5% (active) |
| Cc1c(/C=C/[N+](=O)[O-])ccc2c1[nH]c1ccccc12 | -11.2% (active) |
| COc1ccc(-c2nc3ccc(-c4nc5ccc(N6CCN(c7ccc(F)cc7)CC6)cc5[nH]4)cc3[nH]2)cc1OC | 90.1% |
| O=C(COc1cccc(/C=C2\COc3ccc(Cl)cc3C2=O)c1)c1ccc(Cl)cc1 | 91.2% |
| CN(C)c1ccc(N=Nc2ccc(Br)cn2)c(O)c1 | 33% |
| CN(C)C(=S)N=Nc1c(O)[nH]c2ccccc12 | 40.3% |
| O=C1c2ccccc2OC=C(c2ccccc2)N1CCCCNc1ccc(S(=O)(=O)Nc2ncccn2)cc1 | 105% |
| CCOc1cc2ncc(C#N)c(Nc3ccc(OCc4cccc(F)c4)c(Cl)c3)c2cc1NC(=O)CCCCC1CCSS1 (stereo not given) | 99% |
| CCn1c(O)c(/C=N/NC(=O)C(C)c2ccc(CC(C)C)cc2)sc1=S (stereo not given) | -44.4% (active) |
| Cn1c(=O)[nH]c(=O)c2nc(CCC(=O)NCCC(=O)O)c(=O)[nH]c21 | 101% |
